Test results: PubChem BioAssay AID1745845 (National Center for Advancing Translational Sciences (NCATS), 2022)
In all, about 360,000 compounds went through this assay and about 2,600 (0.72%) were called active. Where a call stands in place of a potency, no number is given. Not shown: some 5% with an inconclusive outcome. Calls come from the whole dose curve; as a rule, active = well fitted inhibition curve with a large enough effect; inconclusive = small, poorly fitted or top-dose-only effect; inactive = no such curve, though single readings can be large or run the other way. This excerpt belongs to a sample that is enriched for actives.

Assay: Primary qHTS for Inhibitors of ATXN expression; note: nearly all actives have a fitted effect of over 55% in size
Conditions: HEK-293 ATXN2-luciferase reporter, luminescence, 24 h; series mostly up to 57 µM
Source text: University of Utah School of Medicine, Salt Lake City, Utah
Spinocerebellar ataxia type 2 (SCA2) is a multisystem neurodegenerative disease caused by a dominantly acting mutation leading to expansion of a polyQ domain in the ataxin-2 protein (ATXN2). SCA2 patients develop progressive ataxia and later lose function in other neuronal systems. Prominent parkinsonian signs develop in some patients. Like many neurodegenerative disorders, no symptomatic or disease-modifying treatments are known.
The primary objective of the proposed research is to identify compounds inhibiting ATXN2 expression and to test them for efficacy in SCA2 mouse models. We have developed a cell-based assay paired with an in vivo mouse model using identical luciferase expression constructs. This approach takes advantage of an ATXN2-luciferase transgene, with the luciferase gene flanked by the upstream and downstream portions of the ATXN2 gene. Here we describe a 5-7 dose quantitative high thoroughput screen (qHTS) for compounds lowering ATXN2 expression. We screened the NIH Molecular Libraries Small Molecule Repository (MLSMR) and NCGC's mechanistically annotated (MIPE) and drug repurposing (NPC) collections of compounds for lowering expression of an ATXN2-luciferase reporter in HEK-293 cells. The assay is a multiplexed cell viability assay to ensure target reduction in the absence of cytotoxicity. Secondary qHTS assays included a CMV-luciferase reporter expressed in HEK-293 cells as well as a biochemical assay using recombinant luciferase to detect inhibitors of the reporter enzyme. Compounds that inhibit ATXN2 expression but is not cytotoxic were selected for confirmatory and secondary screens.
PROTOCOL TABLE (as described by Inglese J, Shamu CE and Guy RK. 2007)
SEQUENCE No. (e.g., 1, 2, 3, etc.); […] (e.g., Cells, Incubation, Reagent, etc.); VALUE; DESCRIPTION.
1; Cells; 4 uL; white, solid bottom, 1536-well Greiner assay plate.
2; Incubation; 2 hr; 37 degree C in 5% humidified CO2.
3; Compounds; 23 nL; Kalypsis pintool (Wako USA) equipped with a 1536-well pin head.
4; Incubation; 24 hr; 37 degree C in 5% humidified CO2.
5; Reagent; 1 uL; Gly-Phe-7-Amino-4-trifluoromethylcoumarin.
6; Incubation; 30 min; 37 degree C in 5% humidified CO2.
7; Detection; Fluorescence; ViewLux plate reader (PerkinElmer).
8; Reagent; 3 uL; SteadyGlo luciferase solution (Promega).
9; Incubation; 5 min; room temperature.
10; Detection; Luminescence; ViewLux plate reader (PerkinElmer).
NOTES (numbers refer to Sequence numbers above)
1. S2 cells expressing ATXN2-luciferase reporter were suspended in phenol-red free DMEM and dispensed in assay plates using a Multidrop Combi dispenser (Thermo Fisher Scientific).
2. Assay plates were incubated. Evaporation was prevented by covering assay plates with metal lids containing holes to allow gas diffusion.
3. Compounds were added in a dose response manner with the final concentrations of 57, 11.4, 2.28, 0.46, 0.091, 0.018, 0.0037 uM. Vehicle-only plates, with DMSO being pin-transferred to columns 5-48, were inserted uniformly at the beginning and the end of each library to monitor and record any shifts in assay performance.
5. 125 uM Gly-Phe-7-Amino-4-trifluoromethylcoumarin (MP Biomedicals) working concentration was used at a final concentration of 25 uM.
7. To assess cell viability; the assay plates were read using the ViewLux high-throughput CCD imager (PerkinElmer), wherein single end-point fluorescence measurement was acquired (excitation 405/10; emission 540/25 nm).
8. Detection reagent SteadyGlo Luciferase (Promega) was added to the assay plate.
10. Luminescence is then measured on the ViewLux imager equipped with a clear emission filter using a 2 sec exposure. All screening operations were performed on a fully integrated robotic system (Kalypsys) containing one RX-130 and two RX-90 anthropomorphic robotic arms (Staubli).
[…]
Potency is the fitted concentration of half-maximal effect.

SMILES	Potency
O=C(NC1CCCC1)C1c2ccccc2OCC(=O)N1CC(F)(F)F (centres undefined)	inactive
Cc1cccc(-c2nc(SCC(=O)Nc3cc(C)on3)c3c(=O)n(C)c(=O)n(C)c3n2)c1	inactive
CCNC(=O)c1cc2n(n1)CCCN(Cc1ccc(C)cc1)C2=O	inactive
Cc1oc2ccc(O)c(CN3CCC(C)CC3)c2c1C(=O)Nc1ccccc1	inactive
CC(=O)OC[C@@H]1O[C@@H](n2ccc(=O)[nH]c2=O)[C@H](OC(C)=O)[C@H]1OC(C)=O	inactive
CC(C)(C)OC(=O)N1CCC(c2c(C(=O)Nc3ccc4c(c3)OCO4)cnn2-c2ccccc2)CC1	inactive
Cc1cc2nc(NC(=O)c3ccc(S(=O)(=O)N4CCOCC4)cc3)sc2cc1C	inactive
CCOc1ccc(-c2nonc2NC(=O)c2oc3ccc(C)cc3c2C)cc1OCC	inactive
CCOC(=O)[C@]12CCCC=C1N(Cc1cccc3ccccc13)C(=O)[C@H](CC(=O)NCC13CC4CC(CC(C4)C1)C3)C2	inactive
Cc1ccc(C)c(N2CCN(C(=O)CCc3nc4ccccc4[nH]3)CC2)c1	inactive
N#Cc1ccccc1Cn1cnc2nc3c(cc2c1=O)CCCC3	inactive
CCN(CC)CCNC(=O)c1cc(S(C)(=O)=O)ccc1OC	inactive
c1cncc(CN2CCC(n3ncc4c(N5CCOCC5)nc(-c5ccc6[nH]ccc6c5)nc43)CC2)c1	21.7 µM (active)
COc1cccc(CNC(=O)c2cc(=O)[nH]c3ccc(S(=O)(=O)N4CCCCC4)cc23)c1	inactive
CCOc1ccc(CCNC(=O)c2cc3c(=O)n(C)c4ccccc4c3n2C)cc1	inactive
CCOc1cc2ccccc2cc1C(=O)Nc1ccccn1	inactive
Cc1cc(Br)cn2c(Cc3cccc(F)c3)c(-c3cccc(Br)c3)nc12	inactive
CS(=O)(=O)N1CCN(C(=O)c2cc3ccccc3oc2=O)CC1	inactive
CC(=O)c1ccc(-c2cnc3c(NC=O)cc(-c4cccc(NS(C)(=O)=O)c4)cn23)cc1	inactive
COc1ccc(C(=O)/C=C/Nc2ccccn2)cc1	8.91 µM (active)
CCn1c(/C=C/c2ccc([N+](=O)[O-])o2)nc2ccccc2c1=O	8.91 µM (active)
CCC(=O)N(CCc1ccccc1)Cc1cc2cc(C)ccc2[nH]c1=O	inactive
NC(N)=N/N=C/c1ccc(OCc2ccc(Cl)cc2Cl)cc1	22.4 µM (active)
COc1ccccc1-n1nnnc1S(=O)(=O)Cc1ccc(Cl)cc1	14.1 µM (active)
COc1ccccc1NC(=O)C1=C(C)Nc2nc(SCC(=O)c3ccc(C)cc3)nn2C1c1ccccc1C (centres undefined)	inactive

SMILES	Potency
CCOC(=O)C1=C(c2ccc(OC)cc2)C(=O)c2ccccc2C1=O	5.01 µM (active)
CC1=CC(C)(C)Nc2ccc(OC(=O)CN3C(=O)C4CCCCC4C3=O)cc21 (centres undefined)	31.6 µM (active)
COC(=O)[C@@]1(Sc2ccc(C)cc2)CC(=O)N(c2cccc(SC)c2)[C@@H]1c1ccccc1	inactive
Cc1ccc(SCC(=O)Nc2ccc3oc(-c4ccccc4C)nc3c2)cc1	inactive
O=C(c1cccc(Cl)c1)N1CCN(CCc2ccncc2)CC1	inactive
COc1ccc(C(=O)Nc2nc(-c3ccc(S(=O)(=O)N4CCOCC4)cc3)cs2)cc1	25.1 µM (active)
Cc1c(Cl)cccc1NC(=O)C(=O)NCCc1csc2nc(-c3ccccc3F)nn12	inactive
O=C1CC(c2ccc(F)cc2F)c2cc3c(cc2N1)OCO3 (centres undefined)	inactive
CCCCNC(=O)C1CCCN(c2nnc(C)c3c(C)n(-c4ccc(Cl)cc4)nc23)C1 (centres undefined)	inactive
Cc1nc2c(OCc3ccc(Cl)cc3Cl)cccn2c1N(C)CC1CC1	inactive
CNN/C(N=Cc1ccc([N+](=O)[O-])s1)=N\S(=O)(=O)c1cc(C)c(Cl)cc1SCc1ccccc1	inactive
CCc1nc2c(cnn2-c2ccc(C)cc2)c(=O)n1-c1ccc(C)cc1	inactive
Cc1ccc(CNC(=O)CCc2c(C)nc3nc(CNC(=O)OC(C)(C)C)nn3c2C)cc1	inactive
COC(=O)c1ccccc1NC(=O)c1cc(-c2ccccc2O)no1	inactive
CC(=O)c1cccc(NC(=O)c2nc(-c3ccccc3)n(-c3cccc(C)c3)n2)c1	inactive
CN(Cc1ccccc1)c1ncnc2onc(-c3ccc(F)cc3)c12	inactive
Cc1cc(-n2nc(C)cc2C)n2ncc(-c3ccccc3)c2n1	inactive
O=[N+]([O-])c1ccccc1/C=C/CN1CCCC(CO)C1 (centres undefined)	inactive
COc1cc2c(cc1OC)CN(CC(=O)Nc1ccc(F)cc1)CC2	inactive
O=C(NC1=CC(=O)c2ccccc2C1=O)c1ccccc1	7.94 µM (active)
Cc1cc(Nc2cc(CN3CCOCC3)c3nc(C)c(Cc4ccc(Cl)cc4F)n3n2)n[nH]1	19.3 µM (active)
CC1CCCCN1S(=O)(=O)c1ccc(F)c(C(=O)Nc2ccccc2C(F)(F)F)c1 (centres undefined)	inactive
COc1cc(OC)c(NC(=O)c2cnc(N3CCCC3)nc2C)cc1Cl	inactive
CCCOc1ccc(/C=N/NC(=O)C2CC2)c(OCCC)c1	inactive
